Assay [1] can be described thus: antimalarial activity against Dd2 strain (AID 2302;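 active = growth inhibition above 50% at the single 2 µM test dose, taken to imply half-maximal potency below 2 µM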;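 also: 0% = DMSO untreated growth and 100% = chloroquine plus artemisinin killed control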). Conditions: P. falciparum Dd2 in RBCs, LDH growth readout, 72 h; at 2 µM; active compounds read high.
The nature of assay [2]: human hepatoma cell viability loss – ATP luminescence, cytotoxicity control for P. falciparum antimalarial project, primary screen (AID 2303;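 active = inhibition above 50%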;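 also: 0% = DMSO wells and 100% = digitonin-killed cells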). Conditions: HepG2 viability, 24-48 h, at 10 µM, active compounds read high.
Assay [3] deals with L-lactate dehydrogenase (Plasmodium falciparum (isolate CDC / Honduras)) (UniProt Q27743). As to the kind of experiment: PfLDH activity inhibition – cell lysate, 3D7 strain, counter-screen for P. falciparum growth inhibition project (AID 2304).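 Also: 0% = vehicle and 100% = reference inhibitor.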 The following applies: P. falciparum 3D7 crude extract, LDH APAD/NBT absorbance; at 2 µM; active compounds read high. A general note: A counterscreen serves to expose hits that act by an unwanted route or on another target.

The nature of assay [4]: inhibition of 3D7 malaria parasite growth – strain 3D7 (AID 2306).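 Also: 0% = DMSO wells and 100% = chloroquine plus artemisinin control wells.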 The following applies: P. falciparum 3D7 erythrocytic growth, LDH absorbance, 72 h; at 2 µM; active compounds read high.
Assay [5] deals with Calcium-dependent protein kinase 1 (Plasmodium falciparum (isolate 3D7)) (UniProt P62344). Kind of assay: PfCDPK1 kinase inhibitors, biochemical, TCAMS library (AID 1159585; cut-off not given, nearly all actives have IC50 up to about 0.98 µM;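 also: inhibitors leave more ATP so luminescence rises with inhibition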). The following applies: recombinant PfCDPK1, Kinase-Glo ATP depletion luminescence.
Assay [6] has as its target Plasmodium falciparum protein kinase 6 (PK6, PF3D7_1337100) (UniProt Q8IDW1). Kind of assay: PfPK6 kinase inhibitors, biochemical, TCAMS library (AID 1159586). The following applies: recombinant PfPK6, Kinase-Glo ATP depletion luminescence. On the technique in general: Kinase-Glo measures the ATP left after a reaction by luminescence.
The target in assay [7] is Protein kinase 7 (PK7), Plasmodium falciparum 3D7 (PF3D7_0213400) (UniProt Q7YTF7). As to the kind of experiment: inhibition of Plasmodium PK7 catalytic activity – biochemical, TCAMS antimalarial set, Kinase-Glo luminescence (AID 1159587). Conditions: recombinant PfPK7, Kinase-Glo ATP depletion luminescence.
Assay [8] addresses Calcium-dependent protein kinase 4 (Plasmodium falciparum (isolate 3D7)) (UniProt Q8IBS5). As to the kind of experiment: PfCDPK4 kinase inhibitors, biochemical, TCAMS library (AID 1159588; cut-off not given, nearly all actives have IC50 up to about 0.91 µM). Conditions: recombinant PfCDPK4, Kinase-Glo ATP depletion luminescence.

Values without a mark were called inactive. For some of these results: Measured potencies and affinities stand elsewhere. Calls of active or inactive are those of the source. Unless noted, no rule for the calls is given here.

Sequence of Calcium-dependent protein kinase 1 (Plasmodium falciparum (isolate 3D7)) (P62344 whole entry, looked up): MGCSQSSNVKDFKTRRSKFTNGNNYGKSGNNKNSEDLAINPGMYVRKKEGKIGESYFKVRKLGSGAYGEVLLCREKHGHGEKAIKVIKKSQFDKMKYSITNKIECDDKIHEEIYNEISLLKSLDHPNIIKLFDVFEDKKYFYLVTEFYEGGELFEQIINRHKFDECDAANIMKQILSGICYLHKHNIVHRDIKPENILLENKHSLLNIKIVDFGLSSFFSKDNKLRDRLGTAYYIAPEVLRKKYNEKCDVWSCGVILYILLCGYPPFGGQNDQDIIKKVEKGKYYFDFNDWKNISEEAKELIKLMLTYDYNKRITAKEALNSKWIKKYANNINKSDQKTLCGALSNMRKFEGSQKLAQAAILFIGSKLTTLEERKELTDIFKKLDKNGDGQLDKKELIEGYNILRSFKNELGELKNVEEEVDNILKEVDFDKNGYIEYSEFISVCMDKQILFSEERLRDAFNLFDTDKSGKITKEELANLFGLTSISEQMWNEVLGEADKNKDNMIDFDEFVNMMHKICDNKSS
Sequence of L-lactate dehydrogenase (Plasmodium falciparum (isolate CDC / Honduras)) (Q27743 whole entry, looked up): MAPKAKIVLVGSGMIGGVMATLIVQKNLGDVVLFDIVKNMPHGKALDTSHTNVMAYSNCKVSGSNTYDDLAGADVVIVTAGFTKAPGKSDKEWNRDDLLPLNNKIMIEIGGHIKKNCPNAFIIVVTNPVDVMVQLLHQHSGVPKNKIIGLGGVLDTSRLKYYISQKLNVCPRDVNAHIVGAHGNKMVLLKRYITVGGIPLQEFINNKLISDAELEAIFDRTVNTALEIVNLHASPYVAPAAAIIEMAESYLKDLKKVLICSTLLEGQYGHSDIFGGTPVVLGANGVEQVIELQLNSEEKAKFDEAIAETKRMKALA
Sequence of Calcium-dependent protein kinase 4 (Plasmodium falciparum (isolate 3D7)) (Q8IBS5 whole entry, looked up): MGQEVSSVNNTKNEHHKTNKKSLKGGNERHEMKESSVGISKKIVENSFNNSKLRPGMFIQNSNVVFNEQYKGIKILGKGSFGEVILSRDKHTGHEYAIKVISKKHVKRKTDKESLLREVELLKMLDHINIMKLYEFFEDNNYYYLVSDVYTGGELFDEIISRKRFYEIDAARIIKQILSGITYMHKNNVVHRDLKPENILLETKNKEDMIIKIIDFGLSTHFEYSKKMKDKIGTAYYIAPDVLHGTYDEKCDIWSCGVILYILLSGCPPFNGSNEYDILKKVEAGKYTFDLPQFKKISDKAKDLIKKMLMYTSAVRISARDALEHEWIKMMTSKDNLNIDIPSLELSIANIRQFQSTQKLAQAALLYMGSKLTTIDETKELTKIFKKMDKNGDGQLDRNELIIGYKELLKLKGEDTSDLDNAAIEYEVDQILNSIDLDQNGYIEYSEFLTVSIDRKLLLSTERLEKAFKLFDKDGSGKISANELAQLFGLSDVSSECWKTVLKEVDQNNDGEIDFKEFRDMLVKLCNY
Sequence of Protein kinase 7 (PK7), Plasmodium falciparum 3D7 (PF3D7_0213400) (Q7YTF7 1-343): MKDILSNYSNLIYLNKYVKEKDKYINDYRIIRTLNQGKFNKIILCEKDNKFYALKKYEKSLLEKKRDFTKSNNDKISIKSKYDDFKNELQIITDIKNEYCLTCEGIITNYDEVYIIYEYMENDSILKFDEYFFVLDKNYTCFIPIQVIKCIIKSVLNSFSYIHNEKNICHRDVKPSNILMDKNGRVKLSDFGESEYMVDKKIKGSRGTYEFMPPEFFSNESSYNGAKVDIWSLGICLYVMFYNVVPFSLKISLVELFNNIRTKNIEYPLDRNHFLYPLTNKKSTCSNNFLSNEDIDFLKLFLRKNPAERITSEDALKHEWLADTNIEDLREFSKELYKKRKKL
Sequence of Plasmodium falciparum protein kinase 6 (PK6, PF3D7_1337100) (Q8IDW1 1-305): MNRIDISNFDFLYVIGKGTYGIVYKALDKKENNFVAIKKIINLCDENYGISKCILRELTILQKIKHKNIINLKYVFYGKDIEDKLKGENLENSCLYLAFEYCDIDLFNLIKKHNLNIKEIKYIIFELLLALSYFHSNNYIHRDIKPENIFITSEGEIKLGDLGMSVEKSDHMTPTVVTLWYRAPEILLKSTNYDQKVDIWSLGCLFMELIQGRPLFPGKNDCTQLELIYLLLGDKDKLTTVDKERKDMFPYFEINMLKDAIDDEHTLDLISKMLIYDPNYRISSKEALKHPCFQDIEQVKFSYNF

Turning to `CCC(Cc1ccccc1)c1cc(O)c(Cc2ccc(-c3ccccc3)cc2)c(=O)o1` (stereo not given), the growth inhibition in assay [1] is -3%; in assay [4], 89% (active). The results for the inhibition in assay [2] and in assay [3] were 3% and -1%, respectively. Also, the outcome in assay [5], in assay [6], in assay [7] and in assay [8] was inactive.

As to `COc1cc(O)c2c(=O)c(OC)c(-c3cccc(Cl)c3OCC(=O)O)oc2c1OC`, the growth inhibition in assay [1] was -2%; in assay [4], 100% (active). Further, the inhibition (usually the change of the read-out against control, counted positive when it falls) is -6% in assay [2] and -1% in assay [3]. Besides, the result in assay [5], in assay [6], in assay [7] and in assay [8] was inactive.

Consider `COc1ccc(NC(=O)Nc2ccc(-c3ccc(-c4nc5c(C)cccc5[nH]4)s3)cc2)cc1`, for which the growth inhibition was 96% (active) in assay [1] and 100% (active) in assay [4]. Further, the inhibition was 74% (active) in assay [2] and 3% in assay [3]. In addition, the result in assay [5], in assay [6], in assay [7] and in assay [8] was inactive.

On to `CC1CCCC(NCc2c(O)ccc3ccccc23)C1` (stereo not given), for which the growth inhibition in assay [1] is 25%; in assay [4], 93% (active). The results for the inhibition in assay [2] and in assay [3] were 10% and 1%, respectively. The outcome in assay [5], in assay [6], in assay [7] and in assay [8] was inactive.

Consider `Clc1ccc(Nc2nc(NCc3ccccc3)nc(N/N=C/c3ccccn3)n2)cc1`, for which the growth inhibition was 91% (active) in assay [1] and 99% (active) in assay [4]. Moreover, the inhibition in assay [2] was 41%; in assay [3] it was 3%. Further, the outcome in assay [5], in assay [6], in assay [7] and in assay [8] was inactive.

With `O=C(Nc1ccc(Cn2nc(Cl)c(N3CCNCC3)cc2=O)cc1)Nc1ccc(-c2ccccc2)cc1`, the values for the growth inhibition in assay [1] and in assay [4] were 49% and 97% (active), respectively. In addition, the inhibition in assay [2] is 99% (active); in assay [3], -3%. The outcome in assay [5], in assay [6], in assay [7] and in assay [8] was inactive.

As for `CC1(C)N=C(N)N=C(N)N1c1ccc([N+](=O)[O-])cc1`, the growth inhibition in assay [1] was 1%; in assay [4], 93% (active). The inhibition in assay [2] is 3%; in assay [3], -3%. Also, the outcome in assay [5], in assay [6], in assay [7] and in assay [8] was inactive.

On to `COc1cc2nc(N(C)C)nc(Nc3ccc4c(cnn4Cc4ccccc4)c3)c2cc1OC`, for which the growth inhibition was 102% (active) in assay [1] and 100% (active) in assay [4]. For the same molecule, the inhibition was 90% (active) in assay [2] and -4% in assay [3]. In addition, the result in assay [5], in assay [6], in assay [7] and in assay [8] was inactive.

Take `CCOc1c(CNCCCNc2cc(=O)c3ccccc3[nH]2)cc(Br)cc1OC`: the growth inhibition in assay [1] is 18%; in assay [4], 80% (active). Moreover, the figures for the inhibition in assay [2] and in assay [3] were 10% and -9%, respectively. The result in assay [5], in assay [6], in assay [7] and in assay [8] was inactive.

Turning to `COc1ccc(Cn2c(N3CCN(S(=O)(=O)c4ccc(OC)cc4)CC3)nc3c2c(=O)n(CC2CC2)c(=O)n3CC2CC2)cc1`, the growth inhibition in assay [1] was 39%; in assay [4], 92% (active). The inhibition is -12% in assay [2] and -3% in assay [3]. Further, the outcome in assay [5], in assay [6], in assay [7] and in assay [8] was inactive.

On to `Cc1c(CNCCCNc2nc3cscc3[nH]2)sc(C(F)F)c1Br`, for which the growth inhibition in assay [1] was 11%; in assay [4], 99% (active). Further, the inhibition in assay [2] and in assay [3] was 1% throughout. Further, the outcome in assay [5], in assay [6], in assay [7] and in assay [8] was inactive.

As to `CCN(CC)C(=O)C1CCCN(C(=O)Nc2cc(C(F)(F)F)cc(C(F)(F)F)c2)C1` (stereo not given), the growth inhibition in assay [1] was 98% (active); in assay [4] it was 86% (active). In addition, the inhibition is 0% in assay [2] and -2% in assay [3]. The outcome in assay [5], in assay [6], in assay [7] and in assay [8] was inactive.

`CCOc1cc(C(=O)Nc2cccnc2)cc(Br)c1OCCC(C)C`: the growth inhibition in assay [1] is 51% (active); in assay [4] it was 88% (active). The inhibition in assay [2] is 4%; in assay [3] it was 1%. Moreover, the result in assay [5], in assay [6], in assay [7] and in assay [8] was inactive.

For `O=C(NCc1ccc(Cl)c(Cl)c1)c1ccc(-c2nc3ccc(F)cc3[nH]2)cc1`, the growth inhibition in assay [1] is 9%; in assay [4], 93% (active). Besides, the inhibition in assay [2] was 0%; in assay [3] it was 1%. The outcome in assay [5], in assay [6], in assay [7] and in assay [8] was inactive.

As for `CC1(C)[C@H]2CC[C@]1(C)CN(CC(O)Cn1c3ccccc3c3cc(I)ccc31)C2` (stereo not given in full), the growth inhibition in assay [1] is 82% (active); in assay [4] it was 94% (active). Besides, the values for the inhibition in assay [2] and in assay [3] were -7% and 1%, respectively. In addition, the outcome in assay [5], in assay [6], in assay [7] and in assay [8] was inactive.

With `CC(C)CCn1c(Sc2ccc(C#N)c([N+](=O)[O-])c2)nnc1-c1ccc(N(C)C)cc1`, the growth inhibition in assay [1] is 96% (active); in assay [4], 97% (active). The figures for the inhibition in assay [2] and in assay [3] were 11% and 3%, respectively. In addition, the result in assay [5], in assay [6], in assay [7] and in assay [8] was inactive.

For `CCOC(=O)c1[nH]c(-c2ccc(Cl)cc2)nc1NC(=S)NCCCN1CCOCC1`, the growth inhibition is 33% in assay [1] and 92% (active) in assay [4]. Besides, the inhibition in assay [2] was 22%; in assay [3], -4%. The outcome in assay [5], in assay [6], in assay [7] and in assay [8] was inactive.

`COc1cc(F)c2ncc(Cl)c(CCN3CCC(NCc4cc5c(cn4)OCCO5)CC3)c2c1`: the growth inhibition is 57% (active) in assay [1] and 89% (active) in assay [4]. The inhibition is 2% in assay [2] and -1% in assay [3]. For the same molecule, the outcome in assay [5], in assay [6], in assay [7] and in assay [8] was inactive.

`Cc1cccc(C)c1CNc1nc(N2CCOCC2)cc2c(C)c(C)[nH]c12`: the growth inhibition was 64% (active) in assay [1] and 92% (active) in assay [4]. The inhibition in assay [2] is 51% (active); in assay [3], -4%. In addition, the outcome in assay [5], in assay [6], in assay [7] and in assay [8] was inactive.

Consider `CC(C)CC(NC(=O)c1ccc(F)cc1)C(=O)N[C@H](/C=N/N1CCNC1=O)CC(C)C` (stereo not given in full), for which the growth inhibition in assay [1] was 84% (active); in assay [4], 89% (active). Besides, the inhibition in assay [2] is -5%; in assay [3], -4%. Besides, the result in assay [5], in assay [6], in assay [7] and in assay [8] was inactive.

For the origin of these results see PubChem BioAssay.
